Measurements reported in the supplement of paper PMC4954754.
“And” between values parts separate entries of the source, which are not always exact repeats. Equal entries are not always repeated. ± gives the uncertainty stated by the source.

These molecules were tested on HEK293T-Rex XBP1-RLuc (assay: XBP1-RLuc splicing reporter activation, triplicate, relative to 500 nM thapsigargin (% of thapsigargin); higher = stronger IRE1/XBP1s reporter activation). Conditions: 6.8 µM; 18 h; screen: confirmation.
Description: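 HEK293T-Rex cells stably expressing the ERSE-firefly luciferase (BiP promoter, ATF6-preferring) or XBP1-splicing Renilla luciferase (IRE1/XBP1s) reporter, 1536-well plates, compound at 6.8 µM for 18 hr at 37 °C; luminescence read […] and expressed as % activation = 100*(compound - median DMSO)/(median 500 nM thapsigargin - median DMSO). Primary screen was single-pass; confirmation screen in triplicate (mean ± SD).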

Compound	XBP1-RLuc splicing reporter activation
Cc1ccc(-c2csc(Nc3ccc(O)cc3)n2)cc1	21.3 ± 2.7
O=[N+]([O-])c1ccc(/C=C/c2ccc(O)cc2)cc1	19.2 ± 1.3
N#C/C(=C/c1ccc(O)c(O)c1)c1nc2ccccc2[nH]1	10.3 ± 0.38
COc1c(O)cc2oc(-c3ccc(O)c(O)c3)cc(=O)c2c1O	53.7 ± 3.8
C=CCNC(=O)c1sc2nc3cc(C)c(C)cc3cc2c1N	-0.518 ± 1.4
CC(C)c1ccc(/C=N\NC(=O)c2ccccc2)cc1	6.81 ± 0.33
O=[N+]([O-])c1ccc2nc(/C=C/c3ccccc3)[nH]c2c1	1.8 ± 0.81
CCCCCCc1ccc(-c2ncc(N)cn2)cc1	12.9 ± 0.42
CCc1nc2sc(C(=O)c3ccccc3)c(N)c2cc1C	2.72 ± 1.5
CCCNC(=O)c1ccc2nc(-c3ccc4[nH]ccc4c3)sc2c1	-0.994 ± 0.65
C=CCn1c(N2CCC(C(=O)NCCc3ccc(O)c(O)c3)CC2)nc2ccccc21	33.9 ± 2
N#CC1=C(N)Oc2c(ccc3ccccc23)C1c1ccccc1 (stereo not given)	14.2 ± 1.1
O=C(c1ccccc1)c1c(O)ccc2c(C(=O)c3ccccc3)c(O)ccc12	15.8 ± 2.8
COC(=O)c1c(NC(=O)CCl)sc(C(=O)Nc2cccc([N+](=O)[O-])c2)c1C	12.1 ± 0.46
Cc1cc(C)c2nc3sc(C(=O)N4CCCCC4)c(N)c3cc2c1	1.34 ± 0.73
O=C(COC(=O)c1cc(O)c(O)c(O)c1)Nc1ccc(Br)cc1F	20.18 ± 0.15
O=C(Nc1ccc2c(c1)OCCO2)C(=O)Nc1ccccc1Cl	-0.329 ± 3.7
O=C1NC(=Nc2ccc(F)cc2)S/C1=C\c1ccc(O)c(O)c1	17.4 ± 1.8
Nc1ccc2nc(/C=C/c3ccco3)[nH]c2c1	17.8 ± 0.14
Cc1ccc(C(=O)Nc2ccccc2N)cc1	14.1 ± 1.3

Compound	XBP1-RLuc splicing reporter activation
COc1ccc(-c2csc(-c3ccc(O)cc3)n2)cc1	8.78 ± 1.3
CCN(CC)c1ccc(NC(=O)c2cccc(OC)c2)cc1	0.922 ± 1.9
O=C(NC1CCCC1)c1cc(-c2cccs2)on1	4.95 ± 0.3
CC(C)CC(c1nnnn1C1CCCC1)N1CCN(C(=O)c2ccco2)CC1 (stereo not given)	10.6 ± 2.2
Nc1ccccc1NC(=O)c1ccc(C(F)(F)F)cc1	11.1 ± 2.7
Cc1ccc(O)c(-c2cc(C(F)(F)C(F)F)no2)c1	13.8 ± 1.5
Cc1ccc(O)c(NC(=O)c2cc(-c3cccnc3)on2)c1	19.8 ± 0.85
CS(=O)(=O)c1ncc(Cl)c(C(=O)C(C#N)c2nc3ccccc3s2)n1 (stereo not given)	19.5 ± 4.9
COc1cc2ccccc2cc1C(=O)N/N=C/c1cccs1	3.81 ± 0.66
O=c1cc(-c2ccc(O)c(O)c2)oc2cc(O)cc(O)c12	16.5 and 14.4
CC(=O)N1CCc2c([nH]c3ccccc23)C12CCN(CCCOc1ccccc1)CC2	65.9 ± 4
CCOc1cc(C2C(C(=O)OC3CCCCC3)=C(C)NC3=C2C(=O)CC(c2ccc(OC)cc2)C3)cc(Br)c1O (stereo not given)	18.5 ± 2.8
Nc1cn(-c2ccccc2)nc1-c1cccs1	50.6 ± 2.8
O=C1N/C(=C\c2ccc(O)cc2)C(O)=C1C=NCc1ccccc1	49.1 ± 2.3
Cc1ccc(O)c(NC(=O)c2cc(C3CC3)on2)c1	13.9 ± 2.1
COc1cccc(-c2cc(C(=O)Nc3cc(C)ccc3O)on2)c1	12.2 ± 1.9
N#Cc1c(NC(=O)c2ccc3ncsc3c2)sc2c1CCC2	1.45 ± 1.6
Cc1ccc(O)c(N/C=C/C(=O)c2cccs2)c1	4.09 ± 1.2
Cc1ccc(C)c(/C=N/Nc2nncc3ccccc23)c1	5.57 ± 0.69
COc1ccc(NC(=O)/C(Cl)=C\c2ccccc2)cc1	-0.467 ± 2.4
